{"source": "PubChem BioAssay (NCI)", "note": "Compounds without any hit were thinned out: in the full panel of roughly 79,000, 15% have a hit. Calls of active or inactive are those of the source. Cut-off read from the data, not from the text of the source: active = growth inhibition above about 70%; inactive = the rest.", "data": [{"test": "NCI Yeast Anticancer Drug Screen. Data for the rad50 strain (AID 155);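 note: 0% = growth of vehicle-only cultures of the same strain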", "details": "S. cerevisiae rad50 strain growth inhibition; at 50.0 µM; hits give high values", "how_it_was_run": "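Inhibition values express reduced yeast growth in compound-treated cultures relative to vehicle-treated controls.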", "values": [{"smiles": "O=C1c2cccc([N+](=O)[O-])c2C(=O)c2cccc(Cl)c21", "growth inhibition": "29.2% (inactive)"}, {"smiles": "CCOC(=O)C(Cc1ccc(Cl)cc1)(Cc1ccc(Cl)cc1)C(=O)OCC", "growth inhibition": "0.75% (inactive)"}, {"smiles": "Cc1cc(Cl)ccc1NC(=O)/C(=N\\NC(C)(C)C)C(C#N)c1nc(-c2ccc([N+](=O)[O-])cc2)cs1", "note": "(configuration not stated)", "growth inhibition": "23.8% (inactive)"}, {"smiles": "COC(=O)CCc1ccc(NC(=O)OC)cc1", "growth inhibition": "-1.4% (inactive)"}, {"smiles": "CC/C(C)=N/NC(=O)c1ccc([N+](=O)[O-])cc1", "growth inhibition": "22.7% (inactive)"}, {"smiles": "COc1cnnc2ccccc12", "growth inhibition": "12.8% (inactive)"}, {"smiles": "CC/C(C)=N/NS(C)(=O)=O", "growth inhibition": "12.8% (inactive)"}, {"smiles": "CNn1c(C)n[nH]c1=O", "growth inhibition": "4.95% (inactive)"}, {"smiles": "O=C(NN1C(=O)C(Cl)C1c1ccccc1Cl)c1ccccc1O", "note": "(configuration not stated)", "growth inhibition": "-48.1% (inactive)"}, {"smiles": "c1ccc2cc(N3CCOCC3)ccc2c1", "growth inhibition": "-19.1% (inactive)"}, {"smiles": "CC(=O)OCC1C(=O)OCC1C(=O)N1Cc2cc3ccccc3nc2C1", "note": "(configuration not stated)", "growth inhibition": "-10.6% (inactive)"}, {"smiles": "Clc1ccc(C2=CSC3=NCCN23)cc1", "growth inhibition": "3.45% (inactive)"}, {"smiles": "C=C(C)C(C)(C)n1[nH]c(=O)n(-c2ccccc2)c1=O", "growth inhibition": "13.2% (inactive)"}, {"smiles": "CN1CCN(S(=O)(=O)C(c2ccccc2)C2(O)CCCCC2)CC1", "note": "(configuration not stated)", "growth inhibition": "-1.3% (inactive)"}, {"smiles": "COc1ccc(NC(=O)C(=O)Cc2nc3ccc([N+](=O)[O-])cc3[nH]c2=O)c(OC)c1", "growth inhibition": "9.85% (inactive)"}, {"smiles": "COc1cc(NC(=O)CCN2CCOCC2)c2ncccc2c1", "growth inhibition": "41.6% (inactive)"}, {"smiles": "CSC(C1c2ccccc2N(C)C2=NC(=O)N(C)C(=O)C21Cl)S(=O)(=O)c1ccc(C)cc1", "note": "(configuration not stated)", "growth inhibition": "50.2% (inactive)"}]}]}
